MARV entry inh = blocks Marburg virus binding to or entry into cells; Potency, µM (highest dose often 37.8 µM), for inactives: at the top dose activity change, negative = inhibition, hits mostly inhibitors; Marburg virus pseudotyped entry inhibition, cell reporter; 300,000 compounds, 1.8% hits; AID 540276; calls by dose curve; tested in HEK293 cells; further: potency means the concentration at half of the fitted maximal effect; on the % scale 0 is the no-effect control and ±100 the full control effect
Shiga inhibitor = inhibitors of Shiga toxin in Vero cells; Vero cells, Shiga toxin protein synthesis inhibition reporter; inhibition, % at 38.7 µM; 290,000 compounds, 9.2% hits; AID 2315; in the data active means inhibition mostly above about 28%, no sharp cut-off; inactive means mostly below about 43%; further: 0% is about no effect
Pf growth 48h = inhibits P. falciparum growth in the first generation, 48 h; P. falciparum luciferase growth in erythrocytes, 48 h; Potency, µM (top dose mostly 28.7 µM), for the others: top-dose activity change, negative = inhibition, hits mostly inhibitors; 310,000 compounds, 5.9% hits; AID 504832; further: potency means the concentration at half of the fitted maximal effect; on the % scale 0 is the no-effect control and ±100 the full control effect
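Parasite viability was followed by luminescence of a genomically integrated firefly luciferase. Cultures held 0.1% parasitemia at 2% hematocrit (final), incubated under 5% CO2 at 37 C.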
Pf growth 96h = P. falciparum growth inhibition at 96 hour, primary screen for plastid delayed-death inhibitors | 320,000 compounds, 6.9% hits | Potency, µM (top dose mostly 28.7 µM), inactives show at the top dose activity change, negative = inhibition, hits mostly inhibitors | P. falciparum luciferase reporter growth, 96 h | AID 504834; further: potency means the concentration at half of the fitted maximal effect; on the % scale 0 is the no-effect control and ±100 the full control effect
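P. falciparum expressing integrated firefly luciferase, in erythrocytes at 2% hematocrit, 0.05% parasitemia, incubated with compounds 96 h at 37 C, 5% CO2. Growth inhibition read as loss of luminescence; two-generation exposure targets delayed-death apicoplast inhibitors.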
CHX counter = counter-screen hit for Shiga toxin inhibitors, cycloheximide. cell reporter, cycloheximide protein synthesis inhibition counterscreen. max response, %. 300,000 compounds, 12% hits; in the data active means max response mostly above about 13%, no sharp cut-off; inactive means mostly below about 14%; further: read at 38.3 µM for the half of the compounds with a filed dose; 0% is about no effect
LASV entry inh = inhibitors of Lassa virus binding or cell entry | Lassa virus pseudotype entry inhibition, cell reporter | Potency, µM (highest dose often 37.9 µM), without a hit: at the top dose activity change, negative = inhibition, most hits filed as inhibitors | 300,000 compounds, 1.2% hits | AID 540256; calls by dose curve; tested in HEK293 cells; further: potency means the concentration at half of the fitted maximal effect; on the % scale 0 is the no-effect control and ±100 the full control effect; nearly all actives have a fitted effect of over 50% in size
The depositor's hits bear a star; u = inconclusive; x = not tested or not shown; [ ] = dose if it differs, or a comment. Hits are enriched below; roughly 19% of the tested compounds scored in any of these assays. Unless noted, the call rests on the fitted dose curve; in most records, active means well fitted inhibition curve with a large enough effect; inconclusive means small, poorly fitted or top-dose-only effect, or another doubt; inactive means no such curve, though single readings can be large or run the other way.

SMILES	MARV entry inh	Shiga inhibitor	Pf growth 48h	Pf growth 96h	CHX counter	LASV entry inh
CCCCN1C(=O)C2C(C(=O)Nc3cccc(OC)c3)C3C=CC2(O3)C1C(=O)NC1CCCCC1C (stereo unspecified)	-17.9%	10.2	u	-16.3%	-2.8	-15.7%
CCn1cc(Br)c(C(=O)Nc2ccc(Cl)cc2Cl)n1	20.2%	54.8	x	47.5%	25.5*	11.3%
COC(=O)c1[nH]c2ccc(C)cc2c1NC(=O)Nc1ccc(OC)cc1	-20.3%	40.1	43.4%	47.4%	19.0*	-16.1%
CCc1ccc(CNCc2ccc(OCC(O)CN(C)Cc3ccccc3)cc2)nc1 (stereo unspecified)	x	-14.1	u	u	-1.5	x
Cc1ccc(C2(CCNC(C)c3cccs3)CCOC(C(C)C)C2)cc1 (stereo unspecified)	u	-12.7	u	u	-0.5	u
Cc1cc(C)n(Cc2ccccc2)c(=O)c1S(=O)(=O)c1ccccc1	1.0%	-13.7	-3.7%	6.2%	-2.3	11.1%
Cc1nc2ccccc2n1Cc1ccccc1Br	u	-0.5	u	-2.8%	-2.8	-26.3%[46.1 µM]
COc1ccc2oc(C(=O)OCC(=O)Nc3ccccc3)c(C)c2c1	u	34.7*	21.2%	0.0%	29.1*	u
Cc1ccc(NC(=O)NCCc2c(C)nn(C)c2C)cc1Cl	x	x	x	x	x	9.1%[46.1 µM]
COC(=O)c1[nH]c2ccccc2c1NC(=O)CN1CCCCCC1	0.5%[46.1 µM]	-8.7	x	u	-1.2	u
CNC(=O)C(=O)Nc1cc2c3c(c1)CCC(=O)N3CCC2	x	-3.4	11.7%	-10.7%	-9.3	x
O=C(/C=C/c1ccc(O)cc1)c1ccccc1	u	75.3*	42.9%	-8.6%	38.9*	-19.7%[46.1 µM]
Nn1c(SCC(=O)Nc2ccc(F)c(F)c2)nnc1C1CCCCC1	13.3%[46.1 µM]	7.9	-28.1%	11.7µM*	-1.1	4.0%
COc1ccc(C(=O)Nc2ccc(N3CCOCC3)cc2)cc1OC	-2.4%	35.0	63.5%	-11.3%	-1.3	-9.9%
COc1ccc(CNC(=O)c2cc(-c3ccccc3OC)on2)cc1	0.0%	33.3	-4.4%	u	-2.3	1.7%
Cc1cc(-n2c(C)cc(C(=O)CCl)c2C)no1	2.82µM*	-18.3	-23.0%	u	7.2	u
CC(C)(C)C(=O)OCc1cn(-c2ccc(Cl)cc2)nn1	5.2%	39.7	121.0%	145.9%	24.4*	-3.4%
Cc1ccnc(SCC(=O)O)n1	-7.6%	5.3	10.5%	-3.2%	-3.5	-0.2%
CN1CCc2c(sc3c2C(=O)NC(c2cn(Cc4ccccc4)c4ccccc24)N3)C1 (stereo unspecified)	u	2.1	u	u	-1.0	u
Clc1ccc(/C=C/c2ncc[nH]2)c(Cl)c1	x	65.1*	u	u	46.0*	x
O=CN(CCN(C=O)CN1CCCCC1)CN1CCCCC1	-6.5%	13.6	14.6%	x	-4.3	6.5%
O=C(CS(=O)(=O)Cc1ccccc1)Nc1nc2c(s1)CCCC2	-3.4%	31.4	6.7%	x	-2.7	12.4%
CCOc1ccccc1-c1noc(CCC(=O)NC2CCCCC2)n1	u	20.0	-5.8%	u	-6.0	3.3%[46.1 µM]
N#C/C=C/C(=C\Nc1ccc(Cl)cc1)S(=O)(=O)c1ccccc1	-18.2%[46.1 µM]	4.1	-20.5%[0.00184 µM]	-19.6%	-2.0	-6.9%[46.1 µM]
CCC(C)NC(=O)c1ccc(N2CC3CC(C2)c2cccc(=O)n2C3)c(NC(=O)c2ccc(Br)o2)c1 (stereo unspecified)	x	-4.0	u	9.28µM*	-8.2	x
SMILES	MARV entry inh	Shiga inhibitor	Pf growth 48h	Pf growth 96h	CHX counter	LASV entry inh
Cn1ccnc1SCC(=O)c1cc2ccccc2o1	26.3%	116.7*	65.6%	2.0%	44.6*	u
O=C(NCc1ccccc1)C(c1ccc(O)cc1)N(C(=O)Cn1nnc(-c2cccs2)n1)c1ccc2c(c1)OCCO2 (stereo unspecified)	-9.3%	15.2	11.7µM*	-8.4%	-1.7	u
CCC(C)N(C(=O)COC(=O)CN=C1NS(=O)(=O)c2ccccc21)C1CCS(=O)(=O)C1 (stereo unspecified)	x	x	1.6%	22.0%	x	x
CC[C@H](C)Cc1cn([C@@H](CCCCNC(=O)OC(C)(C)C)C(=O)NCCCCCCCCCCC(=O)N2CCN(C(=O)OC(C)(C)C)CC2)nn1	x	x	2.08µM*	1.04µM*	x	x
CCOc1ccccc1N1C(=O)c2ccc(S(=O)(=O)c3ccc(C(=O)O)cc3)cc2C1=O	-6.3%[46.1 µM]	-15.0	20.4%	0.165µM*	-4.8	21.0%[46.1 µM]
CCOC(=O)N1CCN(C(=O)COc2cccc3c2CCN(Cc2cccc(C)c2)C3=O)CC1	u	14.2	-26.1%	-36.4%	-0.8	u
COc1ccc(-c2csc(NC(=O)Cc3cc(OC)c(OC)c(OC)c3)n2)cc1OC	u	-5.9	u	11.7µM*	-3.4	x
N#CC(C#N)=C1NC2(CCCCC2)Cc2ccccc21	x	0.9	-15.9%	-4.2%	-2.1	x
Cc1cccc(N2CC(c3nc4ccccc4n3CCC3CCCCC3)CC2=O)c1 (stereo unspecified)	-0.6%[46.1 µM]	x	x	x	x	u
O=C(O)Cc1ccc(NC(=O)Nc2ccc(Br)cc2)cc1	6.2%[46.1 µM]	25.3	8.6%	u	8.8	16.7%
CC1CCCCN1C(=O)COc1ccc(NC(=O)c2ccco2)cc1 (stereo unspecified)	19.6%	39.1	10.2%	12.1%	3.5	4.8%
CCn1cc(CCC(=O)NCc2cccc(OC)c2OC)c2ccccc21	u	-6.4	-27.3%	-16.0%	-1.8	4.9%
COc1ccc(CCNc2nc(-c3ccc(O)cc3)cs2)cc1OC	x	30.4	u	10.4µM*	6.8	x
O=C(/C=C/c1ccccc1)NCCc1ccccc1	x	91.9*	-27.5%	23.7%	45.7*	x
CN1CCN(c2ccccc2NC(=O)c2ccc(-c3cccc(Cl)c3)o2)CC1	12.6µM*	-0.6	u	-15.7%	-3.8	-23.7%
CN(Cc1ccccc1)CC(O)COc1ccc(CNCCc2cccnc2)cc1 (stereo unspecified)	x	-18.5	5.22µM*	1.4%	-1.4	x
O=S(=O)(c1ccc2ccccc2c1)N1CCN(C(=S)Nc2ccccc2F)CC1	x	-7.5	1.65µM*	3.29µM*	-1.2	x
OCC1OC(n2ccc3c(NO)ncnc32)C(O)C1O (stereo unspecified)	0.316µM*	x	x	x	x	u
COc1cc(/C=N/NC(=O)c2cccc(S(=O)(=O)N3CCCC3)c2)cc(OC)c1O	15.3%	x	5.1%	12.6%	x	u
CCOc1ccccc1NC(=S)NCCCn1ccnc1	x	18.1	7.9%	47.4%	-2.2	x
O=C(O)c1ccc2oc(SCC(=O)N3CCCCC3)nc2c1	-13.9%[46.1 µM]	58.0*	116.4%	x	22.9*	1.2%
Cc1cc(=O)oc2cc(NC(=O)c3cccc(S(=O)(=O)N(C)C)c3)ccc12	u	65.6*	-0.1%	-8.0%	28.5*	-6.6%[46.1 µM]
c1ccc(OCc2ccc(CCCN3CCOCC3)cc2)cc1	u	28.4*	38.1%	3.3%	26.0*	14.0%
CON(c1nc(Cl)nc(N(C)C)n1)S(=O)(=O)c1ccccc1Cl	-1.0%	-14.7	-11.9%	0.0%	15.3	12.6µM*
CC(C)CC(=O)OCc1cn(-c2ccccc2)nn1	11.6%	53.3*	61.7%	47.4%	23.4*	2.6%
O=C1C(=O)N(CCS(=O)(=O)c2ccccc2)c2ccccc21	x	13.3	33.6%	27.5%	0.9	x
CC1CCN(CCCNC(=O)c2ccc3c(Cl)c4c(nc3c2)CCCC4)CC1	10µM*	-6.8	13.1µM*	u	-0.8	u
CSc1nc2ccc3nc(NC(=O)c4ccc(Cl)s4)sc3c2s1	x	12.8	19.6%	23.7%	-1.7	x
Cn1c(COc2ccccc2)nnc1SCC(=O)Nc1ccc(N2CCOCC2)c(Cl)c1	7.9%	13.6	u	4.15µM*	12.6	-2.5%
O=C(N/N=C/c1ccc([N+](=O)[O-])s1)C(O)c1ccccc1 (stereo unspecified)	-11.3%	14.2	4.65µM*	2.33µM*	16.2*	u

Screening results deposited in PubChem BioAssay by National Center for Advancing Translational Sciences (NCATS).
